What all share (test): DAPPL (digital affinity profiling via proximity ligation, sequencing); 10 mM Tris-HCl pH 7.5, 50 mM NaCl, 1 mM DTT, 4% glycerol, room temperature, 30 min; GST-TFs on glutathione beads, 16-mer random dsDNA library, 0.1% formaldehyde crosslink after washing; high values mean tight binding
Test [1] has as its target T1, FEV (Homo sapiens, UniProt Q99581 1-238).
T1 sequence: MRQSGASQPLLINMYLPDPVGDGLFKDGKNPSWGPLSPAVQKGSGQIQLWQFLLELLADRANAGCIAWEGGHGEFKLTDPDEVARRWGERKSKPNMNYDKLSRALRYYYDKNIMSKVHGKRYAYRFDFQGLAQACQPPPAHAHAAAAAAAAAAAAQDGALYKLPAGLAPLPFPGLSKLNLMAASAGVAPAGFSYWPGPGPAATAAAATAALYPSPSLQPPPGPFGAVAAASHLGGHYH
The note with it: protein: recombinant; tags: N-terminal GST; dsDNA, one strand shown. A digest of the protocol: (§1)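 Binding signal is given per hexamer as its read frequency for a factor divided by its frequency in the tag-only sample. GST-fused human transcription factors were expressed in yeast, captured on glutathione beads, barcoded with DNA and pooled with that sample, then incubated with 200 nmole of a 16-mer random double-stranded DNA library in Tris/NaCl/DTT/glycerol buffer for 30 min at room temperature. The pools were then washed, crosslinked, proximity-ligated, amplified by PCR and sequenced on an Illumina NextSeq500.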

Test [2] addresses ETV5 (Homo sapiens, UniProt P41161 1-510). The note with it: protein: recombinant; tags: N-terminal GST; dsDNA, one strand shown. A digest of the protocol: as §1
For test [3], the target named is HSF1 (Homo sapiens, UniProt Q00613 1-529). The following applies: protein: recombinant; tags: N-terminal GST; chain copies: 3; dsDNA, one strand shown. An outline of the steps:
as §1

Test [4] addresses T2, SPIC (Homo sapiens, UniProt Q8N5J4 1-248).
T2 sequence: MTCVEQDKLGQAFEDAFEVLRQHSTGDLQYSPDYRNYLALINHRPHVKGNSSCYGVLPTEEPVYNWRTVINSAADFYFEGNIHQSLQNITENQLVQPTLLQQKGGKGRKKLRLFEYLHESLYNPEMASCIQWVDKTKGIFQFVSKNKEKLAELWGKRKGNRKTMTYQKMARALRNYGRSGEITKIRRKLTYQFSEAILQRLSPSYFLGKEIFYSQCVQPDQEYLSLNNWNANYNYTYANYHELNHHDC
The following applies: protein: recombinant; tags: N-terminal GST; dsDNA, one strand shown. A digest of the protocol:
as §1

Test [5] has as its target ELF4 (Homo sapiens, UniProt Q99607 1-663). The note with it: protein: recombinant; tags: N-terminal GST; dsDNA, one strand shown. An outline of the steps:
as §1

Test [6] addresses T3, ELK4 (Homo sapiens, UniProt P28324-2 1-405).
T3 sequence: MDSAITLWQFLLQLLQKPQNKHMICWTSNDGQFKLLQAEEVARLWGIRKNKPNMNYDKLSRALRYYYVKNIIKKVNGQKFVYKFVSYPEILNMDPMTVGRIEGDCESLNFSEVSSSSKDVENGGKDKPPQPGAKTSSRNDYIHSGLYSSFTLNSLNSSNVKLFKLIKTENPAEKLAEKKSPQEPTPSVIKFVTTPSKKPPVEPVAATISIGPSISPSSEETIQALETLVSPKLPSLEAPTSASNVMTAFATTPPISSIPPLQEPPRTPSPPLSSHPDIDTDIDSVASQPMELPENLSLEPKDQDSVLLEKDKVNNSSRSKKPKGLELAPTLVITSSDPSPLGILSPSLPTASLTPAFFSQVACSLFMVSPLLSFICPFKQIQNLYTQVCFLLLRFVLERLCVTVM
The note with it: protein: recombinant; tags: N-terminal GST; dsDNA, one strand shown. A digest of the protocol: as §1

The target of test [7] is T4, ETV2 (Homo sapiens, UniProt O00321 1-342).
T4 sequence: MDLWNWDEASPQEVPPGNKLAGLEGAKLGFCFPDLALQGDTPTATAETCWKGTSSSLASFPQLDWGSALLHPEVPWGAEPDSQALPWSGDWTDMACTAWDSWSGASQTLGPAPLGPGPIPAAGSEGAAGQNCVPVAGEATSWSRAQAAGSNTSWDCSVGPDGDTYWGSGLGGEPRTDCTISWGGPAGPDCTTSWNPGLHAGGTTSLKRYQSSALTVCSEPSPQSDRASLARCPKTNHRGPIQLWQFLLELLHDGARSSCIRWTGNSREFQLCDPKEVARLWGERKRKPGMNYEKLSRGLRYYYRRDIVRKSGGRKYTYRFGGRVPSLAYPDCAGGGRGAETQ
The note with it: protein: recombinant; tags: N-terminal GST; dsDNA, one strand shown. An outline of the steps:
as §1

Test [8] has as its target T5, ELF3 (Homo sapiens, UniProt P78545 1-371).
T5 sequence: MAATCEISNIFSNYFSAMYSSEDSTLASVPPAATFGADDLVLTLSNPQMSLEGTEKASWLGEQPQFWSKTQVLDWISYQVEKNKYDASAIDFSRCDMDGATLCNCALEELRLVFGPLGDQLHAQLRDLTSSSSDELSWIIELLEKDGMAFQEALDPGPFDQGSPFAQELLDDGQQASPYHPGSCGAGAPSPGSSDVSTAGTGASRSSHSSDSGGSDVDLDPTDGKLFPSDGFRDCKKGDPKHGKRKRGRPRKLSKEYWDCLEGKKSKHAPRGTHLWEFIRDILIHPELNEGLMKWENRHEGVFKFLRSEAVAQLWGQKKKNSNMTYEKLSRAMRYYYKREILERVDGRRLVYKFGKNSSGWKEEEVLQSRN
The note with it: protein: recombinant; tags: N-terminal GST; dsDNA, one strand shown. An outline of the steps: as §1

The target of test [9] is CRX (Homo sapiens, UniProt O43186 1-299). The note with it: protein: recombinant; tags: N-terminal GST; dsDNA, one strand shown. A digest of the protocol: as §1
Chain of CRX (O43186 whole entry): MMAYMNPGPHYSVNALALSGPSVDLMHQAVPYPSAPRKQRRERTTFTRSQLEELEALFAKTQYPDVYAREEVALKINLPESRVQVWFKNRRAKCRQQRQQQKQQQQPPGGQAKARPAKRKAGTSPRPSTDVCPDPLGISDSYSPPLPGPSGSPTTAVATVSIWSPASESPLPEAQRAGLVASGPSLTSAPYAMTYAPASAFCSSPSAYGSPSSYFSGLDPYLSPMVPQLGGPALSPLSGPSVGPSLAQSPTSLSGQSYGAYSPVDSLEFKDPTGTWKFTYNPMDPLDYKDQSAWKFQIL
Test [10] concerns the target ETV1 (Homo sapiens, UniProt P50549 1-477). The following applies: protein: recombinant; tags: N-terminal GST; dsDNA, one strand shown. A digest of the protocol: as §1
Test [11] deals with T6, ERF (Homo sapiens, UniProt P50548 1-548).
T6 sequence: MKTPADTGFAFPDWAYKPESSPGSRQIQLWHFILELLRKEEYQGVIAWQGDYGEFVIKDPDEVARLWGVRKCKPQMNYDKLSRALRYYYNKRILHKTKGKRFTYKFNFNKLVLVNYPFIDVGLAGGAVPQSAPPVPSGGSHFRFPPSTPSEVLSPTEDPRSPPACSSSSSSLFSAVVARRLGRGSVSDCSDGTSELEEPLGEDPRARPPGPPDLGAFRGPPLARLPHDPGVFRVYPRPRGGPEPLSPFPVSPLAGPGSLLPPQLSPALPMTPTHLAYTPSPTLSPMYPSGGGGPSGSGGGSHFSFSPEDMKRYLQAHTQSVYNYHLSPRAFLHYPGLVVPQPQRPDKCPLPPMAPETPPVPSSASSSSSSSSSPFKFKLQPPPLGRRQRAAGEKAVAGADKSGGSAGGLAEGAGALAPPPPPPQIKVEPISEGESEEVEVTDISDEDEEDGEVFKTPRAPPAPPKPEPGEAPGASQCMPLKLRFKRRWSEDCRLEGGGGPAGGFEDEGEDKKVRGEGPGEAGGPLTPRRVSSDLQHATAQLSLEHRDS
The following applies: protein: recombinant; tags: N-terminal GST; dsDNA, one strand shown. A digest of the protocol: as §1

For test [12], the target named is T7, ETV3L (Homo sapiens, UniProt Q6ZN32 1-361).
T7 sequence: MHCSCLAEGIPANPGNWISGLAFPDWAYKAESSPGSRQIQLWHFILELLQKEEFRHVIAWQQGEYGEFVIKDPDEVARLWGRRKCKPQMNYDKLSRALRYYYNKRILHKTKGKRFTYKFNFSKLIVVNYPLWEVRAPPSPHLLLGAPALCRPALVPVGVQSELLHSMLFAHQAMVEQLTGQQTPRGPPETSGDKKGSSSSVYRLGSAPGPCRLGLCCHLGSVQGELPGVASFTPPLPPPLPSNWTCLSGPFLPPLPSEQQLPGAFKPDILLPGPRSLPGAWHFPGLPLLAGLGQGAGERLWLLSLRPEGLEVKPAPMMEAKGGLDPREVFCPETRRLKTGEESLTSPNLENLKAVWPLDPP
The following applies: protein: recombinant; tags: N-terminal GST; dsDNA, one strand shown. A digest of the protocol: as §1

Test [13] has as its target T8, ETS2 (Homo sapiens, UniProt P15036 1-469).
T8 sequence: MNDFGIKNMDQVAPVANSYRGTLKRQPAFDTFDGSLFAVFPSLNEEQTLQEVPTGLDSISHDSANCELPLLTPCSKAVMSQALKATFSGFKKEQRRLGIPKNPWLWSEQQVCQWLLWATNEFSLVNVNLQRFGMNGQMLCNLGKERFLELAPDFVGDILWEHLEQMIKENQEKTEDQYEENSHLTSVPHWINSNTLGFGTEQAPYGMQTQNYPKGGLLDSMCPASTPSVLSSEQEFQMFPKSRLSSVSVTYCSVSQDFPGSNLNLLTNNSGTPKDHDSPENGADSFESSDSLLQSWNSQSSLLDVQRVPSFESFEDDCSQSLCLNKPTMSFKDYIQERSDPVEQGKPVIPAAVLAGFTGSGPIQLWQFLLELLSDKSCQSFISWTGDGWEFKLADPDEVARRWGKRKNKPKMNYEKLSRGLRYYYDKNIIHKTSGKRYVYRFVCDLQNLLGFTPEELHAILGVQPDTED
The note with it: protein: recombinant; tags: N-terminal GST; dsDNA, one strand shown. A digest of the protocol: as §1

In test [14] the target is T9, SPDEF (Homo sapiens, UniProt O95238 1-335).
T9 sequence: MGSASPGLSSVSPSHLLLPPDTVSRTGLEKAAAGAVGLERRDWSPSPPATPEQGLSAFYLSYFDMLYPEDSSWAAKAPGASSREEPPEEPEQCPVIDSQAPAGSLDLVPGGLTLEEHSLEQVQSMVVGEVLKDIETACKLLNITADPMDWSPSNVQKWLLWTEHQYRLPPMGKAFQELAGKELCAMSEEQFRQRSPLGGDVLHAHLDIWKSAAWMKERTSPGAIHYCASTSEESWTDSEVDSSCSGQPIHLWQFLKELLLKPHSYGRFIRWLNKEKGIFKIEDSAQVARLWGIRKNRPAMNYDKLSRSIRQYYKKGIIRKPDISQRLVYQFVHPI
The following applies: protein: recombinant; tags: N-terminal GST; dsDNA, one strand shown. A digest of the protocol:
as §1

The target in test [15] is T10, ETV7 (Homo sapiens, UniProt Q9Y603 1-341).
T10 sequence: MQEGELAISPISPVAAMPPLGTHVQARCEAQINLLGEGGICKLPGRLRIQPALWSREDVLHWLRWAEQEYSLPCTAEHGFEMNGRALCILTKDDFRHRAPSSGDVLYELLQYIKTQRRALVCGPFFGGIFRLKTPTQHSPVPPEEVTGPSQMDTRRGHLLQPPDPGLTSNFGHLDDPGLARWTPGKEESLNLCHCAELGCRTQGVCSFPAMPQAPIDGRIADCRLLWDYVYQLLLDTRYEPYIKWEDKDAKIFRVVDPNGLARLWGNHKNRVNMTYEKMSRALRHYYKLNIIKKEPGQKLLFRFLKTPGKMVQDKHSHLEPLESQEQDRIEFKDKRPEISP
The note with it: protein: recombinant; tags: N-terminal GST; dsDNA, one strand shown. A digest of the protocol:
as §1

Test [16] addresses T11, ELF5 (Homo sapiens, UniProt Q9UKW6-2 1-255).
T11 sequence: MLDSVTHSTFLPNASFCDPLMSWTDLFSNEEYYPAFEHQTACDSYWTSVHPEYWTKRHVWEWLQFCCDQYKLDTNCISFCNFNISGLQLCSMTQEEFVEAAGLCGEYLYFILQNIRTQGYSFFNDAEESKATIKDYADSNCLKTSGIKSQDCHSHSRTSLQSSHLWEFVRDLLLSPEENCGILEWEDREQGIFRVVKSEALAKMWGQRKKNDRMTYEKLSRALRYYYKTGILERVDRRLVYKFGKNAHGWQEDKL
The note with it: protein: recombinant; tags: N-terminal GST; dsDNA, one strand shown. An outline of the steps:
as §1

Test [17] deals with T12, ETV3 (Homo sapiens, UniProt P41162-2 1-143).
T12 sequence: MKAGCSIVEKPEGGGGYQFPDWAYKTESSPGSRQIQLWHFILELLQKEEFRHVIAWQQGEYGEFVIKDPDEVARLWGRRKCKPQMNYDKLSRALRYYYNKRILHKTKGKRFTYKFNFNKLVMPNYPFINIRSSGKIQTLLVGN
The note with it: protein: recombinant; tags: N-terminal GST; dsDNA, one strand shown. A digest of the protocol:
as §1

In test [18] the target is ETV6 (Homo sapiens, UniProt P41212 1-452). The note with it: protein: recombinant; tags: N-terminal GST; dsDNA, one strand shown. A digest of the protocol: as §1
Chain of ETV6 (P41212 whole entry): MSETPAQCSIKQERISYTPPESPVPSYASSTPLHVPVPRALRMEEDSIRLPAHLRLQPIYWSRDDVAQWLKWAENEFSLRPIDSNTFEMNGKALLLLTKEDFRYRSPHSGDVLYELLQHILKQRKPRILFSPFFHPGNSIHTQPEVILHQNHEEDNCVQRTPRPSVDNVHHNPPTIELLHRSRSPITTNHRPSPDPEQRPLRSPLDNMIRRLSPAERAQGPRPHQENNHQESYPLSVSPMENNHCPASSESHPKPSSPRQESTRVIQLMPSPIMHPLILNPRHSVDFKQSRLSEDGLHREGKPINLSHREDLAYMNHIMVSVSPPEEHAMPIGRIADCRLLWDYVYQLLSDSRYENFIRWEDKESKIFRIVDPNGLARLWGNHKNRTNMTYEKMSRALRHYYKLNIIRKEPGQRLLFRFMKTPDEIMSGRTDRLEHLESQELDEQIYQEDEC

Chain of ETV1 (P50549 whole entry): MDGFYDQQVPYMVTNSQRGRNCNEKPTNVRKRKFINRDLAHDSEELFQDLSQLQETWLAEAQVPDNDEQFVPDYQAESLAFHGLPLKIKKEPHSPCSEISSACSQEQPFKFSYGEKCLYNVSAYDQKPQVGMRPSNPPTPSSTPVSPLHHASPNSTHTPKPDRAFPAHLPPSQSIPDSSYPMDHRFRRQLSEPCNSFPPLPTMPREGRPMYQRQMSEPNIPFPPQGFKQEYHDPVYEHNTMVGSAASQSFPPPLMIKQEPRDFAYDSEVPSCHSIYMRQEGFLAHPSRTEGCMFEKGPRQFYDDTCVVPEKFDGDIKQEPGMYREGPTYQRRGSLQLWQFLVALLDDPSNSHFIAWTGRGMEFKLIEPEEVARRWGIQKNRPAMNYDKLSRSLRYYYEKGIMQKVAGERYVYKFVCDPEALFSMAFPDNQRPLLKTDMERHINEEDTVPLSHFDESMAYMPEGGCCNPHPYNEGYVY
Chain of ELF4 (Q99607 whole entry): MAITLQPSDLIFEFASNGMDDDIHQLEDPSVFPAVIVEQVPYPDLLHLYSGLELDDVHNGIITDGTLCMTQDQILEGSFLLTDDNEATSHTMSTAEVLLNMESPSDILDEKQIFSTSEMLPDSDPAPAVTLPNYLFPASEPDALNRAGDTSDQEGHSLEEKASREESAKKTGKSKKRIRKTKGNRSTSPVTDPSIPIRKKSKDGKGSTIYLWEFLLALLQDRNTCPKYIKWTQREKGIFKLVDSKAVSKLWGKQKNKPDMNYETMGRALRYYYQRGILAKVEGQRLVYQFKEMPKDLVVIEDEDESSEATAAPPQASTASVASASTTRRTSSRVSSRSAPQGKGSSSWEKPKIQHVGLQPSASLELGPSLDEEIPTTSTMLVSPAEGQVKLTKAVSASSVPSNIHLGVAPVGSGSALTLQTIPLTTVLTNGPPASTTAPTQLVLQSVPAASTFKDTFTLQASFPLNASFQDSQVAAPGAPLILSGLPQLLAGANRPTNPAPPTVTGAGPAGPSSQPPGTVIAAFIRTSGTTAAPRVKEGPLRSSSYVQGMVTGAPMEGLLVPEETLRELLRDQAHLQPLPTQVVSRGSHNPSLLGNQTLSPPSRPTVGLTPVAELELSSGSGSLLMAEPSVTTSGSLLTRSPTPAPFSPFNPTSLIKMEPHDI
Chain of ETV5 (P41161 whole entry): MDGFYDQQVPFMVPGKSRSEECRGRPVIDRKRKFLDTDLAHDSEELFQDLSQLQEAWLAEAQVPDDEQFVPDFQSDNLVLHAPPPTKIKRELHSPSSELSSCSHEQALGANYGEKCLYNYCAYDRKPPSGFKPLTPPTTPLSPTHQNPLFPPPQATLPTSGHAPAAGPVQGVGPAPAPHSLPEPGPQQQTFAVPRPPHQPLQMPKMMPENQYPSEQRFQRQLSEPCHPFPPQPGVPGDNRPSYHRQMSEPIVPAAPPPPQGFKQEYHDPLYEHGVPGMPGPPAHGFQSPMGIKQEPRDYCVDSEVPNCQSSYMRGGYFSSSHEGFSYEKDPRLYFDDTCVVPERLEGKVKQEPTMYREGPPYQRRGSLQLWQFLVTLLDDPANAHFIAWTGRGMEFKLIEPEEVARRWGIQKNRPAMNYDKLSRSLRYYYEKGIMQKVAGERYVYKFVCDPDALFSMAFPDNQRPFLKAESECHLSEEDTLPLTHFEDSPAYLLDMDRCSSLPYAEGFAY
Chain of HSF1 (Q00613 whole entry): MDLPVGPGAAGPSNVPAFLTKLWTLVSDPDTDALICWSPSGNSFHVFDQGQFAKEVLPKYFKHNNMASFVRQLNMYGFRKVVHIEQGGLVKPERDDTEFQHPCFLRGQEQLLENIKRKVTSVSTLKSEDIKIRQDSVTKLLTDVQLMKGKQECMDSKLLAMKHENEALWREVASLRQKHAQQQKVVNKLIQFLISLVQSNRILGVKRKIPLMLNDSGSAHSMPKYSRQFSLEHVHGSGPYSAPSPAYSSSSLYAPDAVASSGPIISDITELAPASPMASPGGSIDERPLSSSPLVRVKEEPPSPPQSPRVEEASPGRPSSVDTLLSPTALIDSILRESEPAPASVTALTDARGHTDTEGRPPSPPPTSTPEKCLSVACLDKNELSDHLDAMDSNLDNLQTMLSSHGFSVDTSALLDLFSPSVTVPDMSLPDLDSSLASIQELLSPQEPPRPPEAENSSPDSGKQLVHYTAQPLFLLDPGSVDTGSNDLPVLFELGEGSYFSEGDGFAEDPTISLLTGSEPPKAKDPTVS

As for ATGCAT, the binding signal in [1] is 1.18 fold enrichment (6-mer frequency, TF over GST control); in test [2], 1.19 fold enrichment (6-mer frequency, TF over GST control); in test [3], 1 fold enrichment (6-mer frequency, TF over GST control); in test [4], 1.31 fold enrichment (6-mer frequency, TF over GST control); in test [5] it was 1.28 fold enrichment (6-mer frequency, TF over GST control); in test [6], 1.11 fold enrichment (6-mer frequency, TF over GST control). Moreover, the binding signal in [7] was 1.27 fold enrichment (6-mer frequency, TF over GST control); in [8], 1.07 fold enrichment (6-mer frequency, TF over GST control); in [9], 1.05 fold enrichment (6-mer frequency, TF over GST control); in [10], 1.15 fold enrichment (6-mer frequency, TF over GST control); in test [11] it was 1.21 fold enrichment (6-mer frequency, TF over GST control); in test [12], 1.26 fold enrichment (6-mer frequency, TF over GST control). Moreover, the binding signal was 1.21 fold enrichment (6-mer frequency, TF over GST control) in test [13]; 1.32 fold enrichment (6-mer frequency, TF over GST control) in [14]; 1.21 fold enrichment (6-mer frequency, TF over GST control) in [15]; 1.15 fold enrichment (6-mer frequency, TF over GST control) in test [16]; 1.26 fold enrichment (6-mer frequency, TF over GST control) in [17]; 1.2 fold enrichment (6-mer frequency, TF over GST control) in [18].

The values are drawn from paper PMC7862700, “An all-to-all approach to the identification of sequence-specific readers for epigenetic DNA modifications on cytosine”.
